Data published in PubChem BioAssay (Tox21).
Records with an inconclusive call do not appear. A number with no mark means an inactive call. The source made the active and inactive calls. Unless noted, calls come from the whole dose curve.

Assay: qHTS assay to identify small molecule agonists of the NFkB signaling pathway (AID 1159509; active = well fitted curve in the direction sought with a large enough effect in the signal ratio in the repeat runs, not every such curve was filed as active; the % refers to the signal ratio)
Conditions: NFkB-bla ME-180 cells, beta-lactamase FRET ratio, 5 h; series mostly up to 61 µM
Summary of the method: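 Agonist activity was read as beta-lactamase-driven FRET change (460 and 530 nm emission, 405 nm excitation) following 1.5 hr substrate loading at room temperature. Beforehand, ME-180 NFkB-bla reporter cells were treated with compounds for 5 hr at 37 C.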
% is set by controls: 0 for no effect and ±100 for the full control effect.

Row | Compound | outcome | activation
1 | CCC(C)(C)C1CCC(O)CC1 (stereo not given) | inactive | 
2 | CC(CCc1ccc2c(c1)OCO2)NN (stereo not given) | inactive | 
3 | C1COCO1 | inactive | 
4 | CCCCCCCCCCCC(=O)[O][Sn]([CH2]CCC)([CH2]CCC)[O]C(=O)CCCCCCCCCCC | inactive | 
5 | CC(CCO)CCc1ccccc1 (stereo not given) | inactive | 
6 | CC1=NN(c2ccc(C(=O)O)cc2)C(=O)C1 | inactive | 
7 | C[N+](C)(C)CCOC(N)=O | inactive | 
8 | C=CC(=O)NCOCC(C)C | inactive | 
9 | NC(=O)Nc1ccc(Cl)c(Cl)c1 | inactive | 
10 | CO[C@H]1O[C@H](CO)[C@@H](O)[C@H](O)[C@H]1O | inactive | 
11 | Brc1cc(-c2ccc(Br)c(Br)c2Br)cc(Br)c1Br | inactive | 
12 | O=Cc1c(Cl)cccc1Cl | inactive | 
13 | CCCCCCCCSCCO | inactive | 
14 | CCC(=O)OC/C=C/c1ccccc1 | inactive | 
15 | C[Si]1(C)O[Si](C)(C)O[Si](C)(C)O1 | inactive | 
16 | Cc1oncc1C(=O)Nc1ccc(C(F)(F)F)cc1 | inactive | 
17 | Nc1c(I)cc(I)c(C(=O)N(CCC(=O)O)c2ccccc2)c1I | inactive | 
18 | CCCCCCCCCCCCCCCCBr | inactive | 
19 | NC(=O)Cn1c(=O)cc(CCN2CCN(c3nccc4sccc34)CC2)c2ccc(F)cc21 | inactive | 
20 | CC(C)(C)C(=O)O | inactive | 

Row | Compound | outcome | activation
21 | CC1=CC(=O)CC(C)(C)C1(O)/C=C/C(C)=C\C(=O)O (stereo not given) | inactive | 
22 | C=CCCCCCCCCCCCCCCCC |  | 0.162% [at 6.95 µM]
23 | CO/N=C1\CN(c2nc3c(cc2F)c(=O)c(C(=O)O)cn3C2CC2)CC1CN (stereo not given) | inactive | 
24 | CC(=O)OCC(=O)[C@@]12OC(C)(C)O[C@@H]1C[C@H]1[C@@H]3C[C@H](F)C4=CC(=O)C=C[C@]4(C)[C@@]3(F)[C@@H](O)C[C@@]12C | inactive | 
25 | O=C(CCCCCCC(=O)Nc1ccccc1)NO | inactive | 
26 | CCCCC(=O)O[C@]1(C(=O)CO)CC[C@H]2[C@@H]3CCC4=CC(=O)CC[C@]4(C)[C@H]3[C@@H](O)C[C@@]21C | inactive | 
27 | CCCCC1C(=O)N(c2ccccc2)N(c2ccc(O)cc2)C1=O (stereo not given) | inactive | 
28 | Cc1nc2ccccc2s1 | inactive | 
29 | c1ccc(COCc2ccccc2)cc1 | inactive | 
30 | O=C(CCCCCCCCC#CI)Oc1ccccc1 | inactive | 
31 | O=C1OCCN1/N=C/c1ccc([N+](=O)[O-])o1 | inactive | 
32 | C[C@]12CCC(=O)C=C1C=C[C@@H]1[C@@H]2CC[C@@]2(C)[C@H]1CC[C@@]21CCC(=O)O1 | inactive | 
33 | CCOC(=O)N1CCC(n2c(=O)[nH]c3cc(Cl)ccc32)CC1 | inactive | 
34 | COc1cc2[nH]c(=O)[nH]c(=O)c2cc1OC | inactive | 
35 | OC(CCCN1CCCCC1)(c1ccccc1)c1ccccc1 | inactive | 
36 | Cc1cc(O)c2c(O)c3c(O)cccc3cc2c1 | inactive | 
37 | CCCc1c(OCCCOc2ccc(OCC(=O)O)cc2)ccc(C(C)=O)c1O | inactive | 
38 | COc1cc2c(N3CCN(C(=O)Nc4ccc(OC(C)C)cc4)CC3)ncnc2cc1OCCCN1CCCCC1 | inactive | 
39 | O=C(/C=C/c1ccccc1)OCCCc1ccccc1 | inactive | 
40 | OC/C(Br)=C(\Br)CO | inactive | 

Assay: qHTS assay to identify small molecule agonists of the NFkB signaling pathway - cell viability counter screen (AID 1159515); note: nearly all actives have a fitted effect of over 55% in size
Conditions: NFkB-bla ME-180 viability, CellTiter-Glo luminescence, 5 h; series mostly up to 61 µM
Summary of the method: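 Tox21 library compounds were tested for cytotoxicity against NFkB-bla ME-180 cells during a 5 hr exposure at 37 C. CellTiter-Glo luminescence served as the viability read-out.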

Row | Compound | outcome | activity, negative = cytotoxic
41 | CCC(C)(C)C1CCC(O)CC1 (stereo not given) | inactive | 
42 | CC(CCc1ccc2c(c1)OCO2)NN (stereo not given) | inactive | 
43 | C1COCO1 | inactive | 
44 | CCCCCCCCCCCC(=O)[O][Sn]([CH2]CCC)([CH2]CCC)[O]C(=O)CCCCCCCCCCC | inactive | 
45 | CC(CCO)CCc1ccccc1 (stereo not given) | inactive | 
46 | CC1=NN(c2ccc(C(=O)O)cc2)C(=O)C1 | inactive | 
47 | C[N+](C)(C)CCOC(N)=O | inactive | 
48 | C=CC(=O)NCOCC(C)C | inactive | 
49 | NC(=O)Nc1ccc(Cl)c(Cl)c1 | inactive | 
50 | CO[C@H]1O[C@H](CO)[C@@H](O)[C@H](O)[C@H]1O | inactive | 
51 | Brc1cc(-c2ccc(Br)c(Br)c2Br)cc(Br)c1Br | inactive | 
52 | O=Cc1c(Cl)cccc1Cl | inactive | 
53 | CCCCCCCCSCCO | inactive | 
54 | CCC(=O)OC/C=C/c1ccccc1 | inactive | 
55 | C[Si]1(C)O[Si](C)(C)O[Si](C)(C)O1 | inactive | 
56 | Cc1oncc1C(=O)Nc1ccc(C(F)(F)F)cc1 | inactive | 
57 | Nc1c(I)cc(I)c(C(=O)N(CCC(=O)O)c2ccccc2)c1I | inactive | 
58 | CCCCCCCCCCCCCCCCBr | inactive | 
59 | NC(=O)Cn1c(=O)cc(CCN2CCN(c3nccc4sccc34)CC2)c2ccc(F)cc21 | inactive | 
60 | CC(C)(C)C(=O)O | inactive | 

Row | Compound | outcome | activity, negative = cytotoxic
61 | CC1=CC(=O)CC(C)(C)C1(O)/C=C/C(C)=C\C(=O)O (stereo not given) | inactive | 
62 | C=CCCCCCCCCCCCCCCCC |  | -0.437% [at 6.95 µM]
63 | CO/N=C1\CN(c2nc3c(cc2F)c(=O)c(C(=O)O)cn3C2CC2)CC1CN (stereo not given) | inactive | 
64 | CC(=O)OCC(=O)[C@@]12OC(C)(C)O[C@@H]1C[C@H]1[C@@H]3C[C@H](F)C4=CC(=O)C=C[C@]4(C)[C@@]3(F)[C@@H](O)C[C@@]12C | inactive | 
65 | O=C(CCCCCCC(=O)Nc1ccccc1)NO | inactive | 
66 | CCCCC(=O)O[C@]1(C(=O)CO)CC[C@H]2[C@@H]3CCC4=CC(=O)CC[C@]4(C)[C@H]3[C@@H](O)C[C@@]21C | inactive | 
67 | CCCCC1C(=O)N(c2ccccc2)N(c2ccc(O)cc2)C1=O (stereo not given) | inactive | 
68 | Cc1nc2ccccc2s1 | inactive | 
69 | c1ccc(COCc2ccccc2)cc1 | inactive | 
70 | O=C(CCCCCCCCC#CI)Oc1ccccc1 | inactive | 
71 | O=C1OCCN1/N=C/c1ccc([N+](=O)[O-])o1 | inactive | 
72 | C[C@]12CCC(=O)C=C1C=C[C@@H]1[C@@H]2CC[C@@]2(C)[C@H]1CC[C@@]21CCC(=O)O1 | inactive | 
73 | CCOC(=O)N1CCC(n2c(=O)[nH]c3cc(Cl)ccc32)CC1 | inactive | 
74 | COc1cc2[nH]c(=O)[nH]c(=O)c2cc1OC | inactive | 
75 | OC(CCCN1CCCCC1)(c1ccccc1)c1ccccc1 | inactive | 
76 | Cc1cc(O)c2c(O)c3c(O)cccc3cc2c1 | inactive | 
77 | CCCc1c(OCCCOc2ccc(OCC(=O)O)cc2)ccc(C(C)=O)c1O | inactive | 
78 | COc1cc2c(N3CCN(C(=O)Nc4ccc(OC(C)C)cc4)CC3)ncnc2cc1OCCCN1CCCCC1 | inactive | 
79 | O=C(/C=C/c1ccccc1)OCCCc1ccccc1 | inactive | 
80 | OC/C(Br)=C(\Br)CO | inactive | 
